Assay results published in PubChem BioAssay (NCI).
This is part of a sample that, as a whole, favours compounds with a hit. Of some 79,000 tested, about 15% had one in any assay. Active and inactive are the calls of the source. Rule as the data show it: active = growth inhibition above about 70%; inactive = the rest.

Key:
[1] = NCI Yeast Anticancer Drug Screen. Data for the rad52 strain (AID 147);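 also: 0% = growth of vehicle-treated control cultures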; conditions: S. cerevisiae rad52 mutant growth inhibition, stronger effect = higher value
Summary of the method: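 Growth of repair-deficient yeast cells was compared between compound-treated and vehicle-treated cultures to give percent inhibition.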

[2] = NCI Yeast Anticancer Drug Screen. Data for the wt1 strain (AID 149);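 also: 0% = growth of vehicle-treated wt1 cultures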; conditions: S. cerevisiae wt1 strain (SPY 50644) growth inhibition, stronger effect = higher value
Summary of the method: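 Compounds are added to wt1 yeast cultures. Growth is then measured. Inhibition is expressed relative to vehicle-treated controls.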

[3] = NCI Yeast Anticancer Drug Screen. Data for the mgt1 strain (AID 153); conditions: S. cerevisiae mgt1 mutant growth inhibition, stronger effect = higher value
Summary of the method: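 Compounds were applied to mgt1 mutant yeast, and growth was then compared against vehicle-treated control cultures to give percent inhibition.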

[4] = NCI Yeast Anticancer Drug Screen. Data for the rad50 strain (AID 155);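 also: 0% = growth of vehicle-only cultures of the same strain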; conditions: S. cerevisiae rad50 strain growth inhibition, stronger effect = higher value
Summary of the method: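 Inhibition values express reduced yeast growth in compound-treated cultures relative to vehicle-treated controls.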

[5] = NCI Yeast Anticancer Drug Screen. Data for the mec2-1 strain (AID 157); conditions: S. cerevisiae mec2-1 strain, stronger effect = higher value
Summary of the method: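 Compounds were applied to mec2-1 yeast cells. Their growth was then compared with that of vehicle-treated cultures to give growth inhibition.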

[6] = NCI Yeast Anticancer Drug Screen. Data for the rad14 strain (AID 159);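 also: 0% = growth of vehicle-treated control cultures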; conditions: S. cerevisiae rad14 strain growth inhibition, stronger effect = higher value
Summary of the method: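 A mutant yeast strain defective in DNA damage repair is treated with compound; inhibition of its growth is scored against untreated, vehicle-exposed cultures.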

[7] = NCI Yeast Anticancer Drug Screen. Data for the sgs1 mgt1 strain (AID 161);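 also: 0% = growth of cultures given vehicle only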; conditions: S. cerevisiae sgs1 mgt1 strain, stronger effect = higher value
Summary of the method: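 Growth of a repair-deficient yeast mutant was monitored after compound treatment and expressed as inhibition relative to vehicle-treated cultures.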

[8] = NCI Yeast Anticancer Drug Screen. Data for the CLN2oe strain (AID 163);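 also: 0% = growth of vehicle-only control cultures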; conditions: S. cerevisiae CLN2oe strain, stronger effect = higher value
Summary of the method: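 Cells of an engineered yeast line with disturbed cell-cycle regulation are treated with compound. Inhibition of growth is then calculated relative to the vehicle-treated reference.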

[9] = NCI Yeast Anticancer Drug Screen. Data for the cln2 rad14 strain (AID 165);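 also: 0% = growth equal to vehicle treated cultures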; conditions: S. cerevisiae cln2 rad14 strain, stronger effect = higher value
Summary of the method: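 Strain: cln2 rad14 yeast, altered in cell cycle control and DNA damage repair. Read-out: growth inhibition vs vehicle.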

[10] = NCI Yeast Anticancer Drug Screen. Data for the bub3 strain (AID 167); conditions: S. cerevisiae bub3 mutant strain, stronger effect = higher value
Summary of the method: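 Steps: expose the mutant yeast strain to compound; grow alongside vehicle-treated cultures; measure growth; express inhibition against the vehicle cultures.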

[11] = NCI Yeast Anticancer Drug Screen. Data for the wt2 strain (AID 169);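 also: 0% = growth of vehicle-treated yeast cultures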; conditions: S. cerevisiae wt2 strain growth inhibition, stronger effect = higher value
Summary of the method: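 Growth of compound-treated yeast is measured and expressed as inhibition relative to vehicle-only controls.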

[12] = NCI Yeast Anticancer Drug Screen. Data for the mlh1 strain (AID 171);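 also: 0% = growth of vehicle-treated control cultures of the same strain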; conditions: S. cerevisiae mlh1 strain growth inhibition, stronger effect = higher value
Summary of the method: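 Test agents were incubated with yeast bearing a defined DNA damage repair or cell cycle control alteration; values are growth inhibition normalised to vehicle-treated cultures.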

[13] = NCI Yeast Anticancer Drug Screen. Data for the sgs1 strain (AID 173);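 also: 0% = growth of vehicle-only control cultures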; conditions: S. cerevisiae sgs1 mutant, stronger effect = higher value
Summary of the method: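 Strain with an altered DNA repair or cell cycle pathway exposed to compound. Growth then measured. Value = inhibition versus vehicle control.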

[14] = NCI Yeast Anticancer Drug Screen. Data for the mlh1 rad18 strain (AID 175); conditions: S. cerevisiae mlh1 rad18 strain growth inhibition, stronger effect = higher value
Summary of the method: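 A repair-deficient yeast strain is exposed to test compound, and growth is scored relative to vehicle-treated controls.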

[15] = NCI Yeast Anticancer Drug Screen. Data for the rad18 strain (AID 177); conditions: S. cerevisiae rad18 mutant growth inhibition, stronger effect = higher value
Summary of the method: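 DNA-repair-defective yeast; compound treatment; growth inhibition scored against vehicle.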

[16] = at 5.0 µM (retest, dose inferred, filed as 0.5)
[17] = at 50.0 µM (retest, dose inferred, filed as 5.0)

Measured: growth inhibition

Cc1ccc(S/C(=C\C(=O)O)c2ccccc2)cc1
inactive: [1]; at 1.2 µM 2% | [1]; at 3.7 µM 7% | [1]; at 11.0 µM 12% | [1]; at 33.0 µM 28% | [1]; at 100.0 µM 46% | [2]; at 1.2 µM -6% | [2]; at 3.7 µM -7% | [2]; at 11.0 µM -8% | [2]; at 33.0 µM -2% | [2]; at 100.0 µM 10% | [3]; at 1.2 µM -4% | [3]; at 3.7 µM -5% | [3]; at 11.0 µM -3% | [3]; at 33.0 µM 4% | [3]; at 100.0 µM 32% | [4]; at 1.2 µM 2% | [4]; at 3.7 µM 4% | [4]; [16] -16% | [4]; at 11.0 µM 13% | [4]; at 33.0 µM 30% | [4]; [17] 47% | [4]; at 50.0 µM 41.9% | [4]; at 100.0 µM 52% | [5]; at 1.2 µM -6% | [5]; at 3.7 µM -3% | [5]; [16] -15% | [5]; at 11.0 µM -4% | [5]; at 33.0 µM 8% | [5]; [17] -1% | [5]; at 50.0 µM 28.9% | [5]; at 100.0 µM 25% | [6]; at 1.2 µM -1% | [6]; at 3.7 µM 3% | [6]; at 11.0 µM 7% | [6]; at 33.0 µM 17% | [6]; at 100.0 µM 34% | [7]; [16] -12% | [7]; [17] 52% | [7]; at 50.0 µM 64.8% | [8]; at 1.2 µM 1% | [8]; at 3.7 µM -2% | [8]; at 11.0 µM 5% | [8]; at 33.0 µM 16% | [8]; at 100.0 µM 35% | [9]; [16] -6% | [9]; [17] 29% | [9]; at 50.0 µM 47.5% | [10]; at 1.2 µM -4% | [10]; at 3.7 µM -4% | [10]; [16] -2% | [10]; at 11.0 µM -4% | [10]; at 33.0 µM 6% | [10]; [17] 66% | [10]; at 50.0 µM 39.5% | [10]; at 100.0 µM 19% | [11]; at 1.2 µM -10% | [11]; at 3.7 µM -11% | [11]; at 11.0 µM -7% | [11]; at 33.0 µM -3% | [11]; at 100.0 µM 11% | [12]; at 1.2 µM -6% | [12]; at 3.7 µM 0% | [12]; at 11.0 µM 6% | [12]; at 33.0 µM 20% | [12]; at 100.0 µM 38% | [13]; at 1.2 µM 4% | [13]; at 3.7 µM -4% | [13]; at 11.0 µM 12% | [13]; at 33.0 µM 25% | [13]; at 100.0 µM 50% | [14]; [16] -29% | [14]; at 50.0 µM 38% | [15]; at 1.2 µM -4% | [15]; at 3.7 µM 4% | [15]; at 11.0 µM 7% | [15]; at 33.0 µM 20% | [15]; at 100.0 µM 50%
active: [14]; [17] 72%
